MCF10A rereplic: inducers of DNA re-replication in MCF 10A breast cells. MCF 10A DNA re-replication, Hoechst nuclear intensity, 48 h. AID 624296. Potency, µM (doses to about 46.1 µM), usual class: activators. actives 2.9% (n = 350,000); note: nearly all actives have a fitted effect of over 50% in size
KB-3-1 cytotox: KB-3-1 parental cell cytotoxicity | actives 1.4% (n = 400,000) | Potency, µM (titrated, usually from 46.1 µM), most hits filed as cytotoxic | KB-3-1 viability, CellTiter-Glo ATP luminescence, 72 h | AID 1347075; note: nearly all actives have a fitted effect of over 60% in size
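Cytotoxicity in the drug-sensitive parental line KB-3-1 was scored as loss of CellTiter-Glo luminescence following 72 h incubation with compound. Values come from curve fitting of normalized concentration-response data.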
KB-V1 cytotox: KB-V1 MDR subline cytotoxicity; KB-V1 MDR cells viability, CellTiter-Glo, 72 h; Potency, µM (doses to about 46.1 µM), most hits filed as cytotoxic; actives 3.4% (n = 400,000); note: nearly all actives have a fitted effect of over 60% in size
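In this primary screen, KB-V1 cells overexpressing P-gp are incubated with library compounds (lowest to highest concentration) for 72 h at 37 degrees C before a luminescent ATP viability read.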
IL1B secr inh: blocks inflammasome-driven IL-1 beta release. activity change, % at 57.5 µM. AID 743279. THP-1 LPS/ATP IL-1B secretion, AlphaLISA, 16 h; hits give low values. actives 4.7% (n = 360,000); in the data active = activity change below about -50%; inconclusive = mostly about -30% to -49%
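THP-1 cells pretreated 1 hr with compounds (up to 57.5 uM final), then stimulated with LPS (250 ng/mL final) plus ATP (1.25 mM final); secreted IL-1B measured by AlphaLISA after 16 hr, decreased signal indicating inhibition.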
SW480 rereplic: inducers of DNA re-replication in SW480 colon cancer cells; Potency, µM (highest dose often 46.1 µM), most hits filed as activators; actives 1.8% (n = 340,000); AID 624297; SW480 DNA re-replication, Hoechst DNA content imaging, 48 h; note: nearly all actives have a fitted effect of over 55% in size
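Cells (250 per well) received 23 nL compound or DMSO by pin tool and were kept 48 hr at 37 C, 5% CO2. Nuclei were then stained with Hoechst for 40 min and scanned for DNA content.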
A number is an active result; - = inactive; ? = inconclusive; . = not tested or not shown; [ ] = remark or other dose. Rows were chosen to be rich in hits. Some 9.9% of all compounds tested hit in one or more screens of this group. Unless noted, calls come from the whole dose curve; as a rule, active = well fitted curve in the direction sought with a large enough effect; inconclusive = small, poorly fitted or top-dose-only effect, or another doubt; inactive = no such curve, though single readings can be large; an effect the other way counts as inactive or inconclusive.

SMILES	MCF10A rereplic	KB-3-1 cytotox	KB-V1 cytotox	IL1B secr inh	SW480 rereplic
COc1ccc(C[C@H]2CN3C(=NC[C@@H]3C(C)C)N2C[C@H](C)NC(=O)c2ccc(C)c(Br)c2)cc1	-	?	-	-57	-
Cc1cc(C)cc(OCC(=O)NCC2(N(C)C)CCCCC2)c1	.	-	-	.	.
CCN1CCc2c(OCC(=O)N3CCCCC3)cccc2C1=O	-	-	?	-	-
COc1cc(C(=O)NCCCNc2nc3cc(C)cc(C)c3cc2C#N)cc(OC)c1OC	?	?	5.8µM	-	-
C=CCn1c(NC(=O)c2ccc(C)cc2)c(C#N)sc1=N	?	5.17µM	1.3µM	-	-
CC[n+]1c(/C=C/N(C)c2ccccc2)n(-c2ccccc2)c2ccc(-c3nc4ccccc4s3)cc21	?	5.8µM	-	-102	16µM
Cc1cc2cc(C)c3nnc(SCC(=O)N4CCN(C(=O)c5ccco5)CC4)n3c2cc1C	-	-	-	-74	-
CCCN(CC(=O)Nc1ccccc1C)C(=O)CCl	?	16µM	?	-95	-
c1ccc2c(c1)sc[n+]2CCC1CCCCC1	.	-	-	.	.
CCc1cccc(NC(c2ccccc2)c2nnc(-c3ccccc3F)o2)c1 (stereo unspecified)	.	-	-	.	.
O=C(NCc1ccccn1)C1CC(c2ccccc2O)=NO1 (stereo unspecified)	-	-	-	-	-
COc1cc(/C=C(\C#N)c2nc3ccccc3s2)ccc1OCC(=O)Nc1ccccc1	6.5µM	?	9.2µM	-	?
O=C(c1cc(C2CC2)nn1-c1ccccc1)N1CCN(c2ccc(O)cc2)CC1	-	-	?	-	?
O=C(O)c1cc(NC2(c3ccccc3)C(=O)c3ccccc3C2=O)ccc1Cl	.	-	?	.	.
O=C1c2ccccc2C(=O)c2c1cccc2-n1nnc2ccccc21	-	-	-	-	-
Cn1c(=O)c2[nH]c(CN(Cc3ccccc3)Cc3ccccc3)nc2n(C)c1=O	-	-	8.2µM	-	-
CC(=O)c1ccc(NS(=O)(=O)c2ccc(-c3cnc(C4CC4)o3)cc2)cc1	-	-	?	-	-
O=C(CSc1nc2ncc(Cl)cc2[nH]1)N1CCC(Cc2ccccc2)CC1	-	-	-	-	-
CN(CC(=O)Nc1cccc(F)c1)C(=O)CC1CCCCC1	-	?	-	-	-
COc1ccc(N(CC(=O)NCc2ccccc2OC)S(=O)(=O)c2ccccc2)cc1	-	-	-	-	-
COc1cccc(Nc2nc(C(N)c3ccccc3)cs2)n1 (stereo unspecified)	.	-	-	-71	.
Cn1ncc2c(Nc3cccc(Cl)c3)nc(Nc3cccc(Cl)c3)nc21	18µM	?	?	-81	?
COc1ccc(/C=N/n2c(-c3ccc(C)cc3)n[nH]c2=S)cc1OC	-	-	?	-51.0	-
CCN(C(=O)COC(=O)CCCOc1ccc(Cl)cc1C)c1c(N)n(Cc2ccccc2)c(=O)[nH]c1=O	?	-	-	-	-
Cc1ccc(C(=O)NC(=S)NCc2cccnc2)cc1C	-	-	?	-	-
CC(=O)O[C@H]1C(=O)[C@@]2(C)C([C@H](OC(=O)c3ccccc3)[C@]3(O)C[C@H](OC(=O)[C@H](O)[C@@H](NC(=O)c4ccccc4)c4ccccc4)C(C)=C1C3(C)C)[C@]1(OC(C)=O)CO[C@@H]1C[C@H]2O (stereo partly specified)	?	0.058µM	?	-	2.1µM
CN(Cc1ccccc1)S(=O)(=O)c1ccc(NC(=S)NC(=O)C2CCCCC2)cc1	23µM	?	?	-	?
CC1CC(C)CN(CCCNS(=O)(=O)c2ccc3c(c2)CCN3C(=O)C2CC2)C1 (stereo unspecified)	?	-	-	?	-
O=C(NC(=S)NC1C2CC3CC(C2)CC1C3)c1ccccc1 (stereo unspecified)	?	-	-	-	-
